Here are results for four compounds from PubChem BioAssay.

The nature of assay [1]: rapamycin-like changes in RPL19A-GFP expression – cell-based, S. cerevisiae, multiplex flow cytometry, primary screen (AID 1862).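 Further: lower values mimic rapamycin by blocking the RPL19A rise seen in DMSO cells.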 Particulars: S. cerevisiae RPL19A-GFP strain, flow cytometry fluorescence, 3 h; at 10 µM; stronger effect = lower value. In general terms: In flow cytometry, cells or beads pass a laser one at a time.
Assay [2] can be described thus: TOR pathway GLN3 branch reporter MEP2-GFP changes – S. cerevisiae, multiplex flow cytometry, primary screen (AID 1867;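 active means GFP response, as percent of the DMSO control, above the screen-wide mean plus 3 SD, about 139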;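 further: median GFP channel fluorescence of barcode-gated MEP2-GFP cells measured by flow cytometry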). To be noted: S. cerevisiae MEP2-GFP strain, 3 h, at 10 µM, stronger effect = higher value, 100% means same as DMSO wells.
Assay [3] is described as follows: TOR pathway RTG branch CIT2 reporter changes – S. cerevisiae, GFP fusion, multiplex flow cytometry, primary screen (AID 1870;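 active means percent response above a set limit, the screen-wide mean plus 3 SD, cut at about 130% in these data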;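 further: barcoded CIT2-GFP strain pooled with four other GFP strains with rapamycin as positive control; median GFP fluorescence per well over plate mean of DMSO wells so 100% = DMSO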). Particulars: S. cerevisiae CIT2-GFP expression, 3 h, at 10 µM, stronger effect = higher value.
The nature of assay [4]: TOR pathway LAP4-GFP level changes – S. cerevisiae, multiplex flow cytometry, primary screen (AID 1873;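 active means GFP signal, as percent of the solvent control, above the screen mean plus 3 SD, about 149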). To be noted: S. cerevisiae LAP4-GFP expression, 3 h, at 10 µM, stronger effect = higher value.
Assay [5] in a line: yeast AGP1-GFP level changes, GLN3 branch – cell-based, multiplex flow cytometry, S. cerevisiae, primary screen (AID 1887;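 active means GFP signal above the screen-wide mean plus 3 SD, that is over about 124.5% of the solvent control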;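 further: AGP1-GFP fusion strain of S. cerevisiae within a five-strain barcoded multiplex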). To be noted: 3 h, at 10 µM, stronger effect = higher value.
Assay [6] is described as follows: reduced mouse 2C T cell binding to pMHC/ICAM-1 vesicles – MLPCN validation set, flow cytometry, LFA-1/ICAM-1 modulator project, pilot screen (AID 2523;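 active means response below a set limit, under 55% cells CD8-positive and vesicle-bound, and CD8 cells' 90th-percentile brightness under 279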;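 on vesicle binding response: mean PE anti-B7-1 fluorescence of CD8+ cells relative to row control; 100% = QL9-loaded vesicles with DMSO vehicle in the same plate row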). Particulars: 2C mouse CD8+ T cells, at 7 µM, stronger effect = lower value; double positive events: measured here: CD8+/vesicle+ event percentage.
The target of assay [7] is Integrin beta-1 (Homo sapiens) + Integrin alpha-4 (Homo sapiens) (UniProt P13612+P05556). Nature of the assay: alpha4beta1 integrin LIBS antibody binding reduction – U937 cells, HUTS-21 mAb, flow cytometry, validation set, VLA-4 allosteric modulator project, pilot screen (AID 2674;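 active means inhibition above 50%, about 3 SD of the validation set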;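 further: antibody binding induced by the VLA-4 ligand LDV present at three times its Kd; 0% = LDV ligand with antibody and no compound and 100% = antibody without LDV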). Particulars: HUTS-21 LIBS mAb binding, at 6.7 µM, stronger effect = higher value, binding induced by LDV ligand.

A short description of assay [8]: calorie-restriction mimetic ROS inhibitors, yeast – validation compound set, pilot screen (AID 2706;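 active means superoxide response below 65% of plate, a cut near 3 SD across the whole screen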;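 further: yeast exposed to compound for one week at 30 degrees C before staining; 100% = mean of all compound wells on the same plate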). Particulars: S. cerevisiae aging, superoxide DHE fluorescence; at 10 µM; stronger effect = lower value.
For assay [9], the target named is Beta-adrenergic receptor kinase 1 (Homo sapiens) (UniProt P25098). Nature of the assay: GRK2 binders displacing RNA aptamer, biochemical, validation, human GRK2, bead flow cytometry (AID 488806;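 active means aptamer binding inhibition above 30%, about 3 SD of noise from non-fluorescent compounds; inactive means inhibition at or below 30%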). Particulars: bead-bound GRK2, FAM-aptamer displacement, at 10 µM, stronger effect = higher value.
Assay [10] deals with Beta-2 adrenergic receptor (Homo sapiens) (UniProt P07550). Nature of the assay: agonist-induced loss of surface beta2AR – cell-based, FAP fluorogen, flow cytometry, validation set, pilot screen (AID 504459;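 active means percent response above 42, roughly 3 SD of non-fluorescent test compounds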;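 further: agonist-driven loss of surface beta2AR via internalization measured by FAP dye flow cytometry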). Particulars: Am2.2-beta2AR cells, at 10 µM, stronger effect = higher value.
For assay [11], the target named is AP-2 complex subunit beta (Homo sapiens) (UniProt P63010). Nature of the assay: beta-arrestin/AP2 interaction blockers – biochemical, validation set, GST-AP2 beads, flow cytometry, pilot screen (AID 504541;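 active means inhibition above 54%, about 3 SD of non-fluorescent compounds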;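 further: AP2 carries R879A mutation and is captured from E. coli lysate; bead-bound FITC arrestin peptide fluorescence measuring arrestin peptide binding to AP2; 0% = DMSO wells and 100% = excess unlabeled arrestin peptide control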). Particulars: FITC arrestin peptide, at 10 µM, stronger effect = higher value, AP2 beta2 appendage fragment, R879A mutant.
Assay [12] is described as follows: cytosolic pH regulators acting via V-ATPase – S. cerevisiae, pHLuorin, HTS validation (AID 504600; in the data active means response above about 15%;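 further: plate controls were DMSO for no effect and reference compound for full effect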). To be noted: V-ATPase proton transport, at 10 µM, stronger effect = higher value.
Assay [13] relates to anti-desmoglein-3 scFv antibody binding to human DSG3. Nature of the assay: blockers of pathogenic pemphigus antibody–desmoglein-3 binding – biochemical, validation compound set, bead-based, flow cytometry, pilot screen (AID 588368;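 active means binding below the plate cutoff, the plate median minus 3 SD, with a reading above zero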;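 further: signal is the median channel fluorescence of bead-bound GFP antibody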). Particulars: Protein G beads, DSG3-Fc, scFv-GFP binding, at 10 µM, stronger effect = lower value.
Assay [14] is described as follows: Nile Red efflux blockade in pump-expressing yeast – validation compound set, multiplex, phenotypic, pilot screen (AID 588506;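 active means efflux inhibition above 0.42, the validation set average plus 4 SD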;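 further: Nile Red retained in cells so higher fluorescence means more efflux inhibition; 0 = negative control wells and 1 = enniatin B 25 µM full block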). To be noted: S. cerevisiae pump-expressing triplex, Nile Red efflux flow cytometry; at 10 µM; stronger effect = higher value; the pumps come from Candida albicans.
In assay [15] the target is ATP-binding cassette sub-family B member 6 (Homo sapiens) (UniProt Q9NP58). Nature of the assay: blockers of ABCB6-driven porphyrin uptake – K562-ABCB6 cells, flow cytometry, validation set, pilot screen (AID 588550;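 active means inhibition above the screen-wide mean plus 3 SD, about 51%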;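 further: 0% = DMSO wells and 100% = benzethonium chloride 70 µM positive control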). Particulars: K562-ABCB6 porphyrin accumulation, 1 h, at 10 µM, stronger effect = higher value.
Assay [16] in a line: AML differentiation inducers, ER-HoxA9 marrow cells – cell-based, GFP/MAC1 double positive, flow cytometry, validation set, primary screen (AID 588685;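 active means differentiation response of at least 50%, scaled between solvent and reference control, from cells with both markers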;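 further: compound exposure lasts four days before antibody staining and flow analysis; 0% = DMSO wells and 100% = 5 µM fulvestrant positive control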). To be noted: stronger effect = higher value, normalized: vehicle 0, fulvestrant 100.

Values joined by “and” are separate entries in the source; they are usually repeats but may differ in a detail not shown here. Equal values may be shown once. Records with an inconclusive call do not appear. Active and inactive are the calls of the source. Unless noted, no stated cut-off is given here; in the data, active means percent of DMSO control GFP below about 86%; inactive means the rest, inconclusive results apart.

The inhibition is the change of the read-out against control, counted positive when it falls.

Chain of Beta-2 adrenergic receptor (Homo sapiens) (P07550 whole entry, looked up): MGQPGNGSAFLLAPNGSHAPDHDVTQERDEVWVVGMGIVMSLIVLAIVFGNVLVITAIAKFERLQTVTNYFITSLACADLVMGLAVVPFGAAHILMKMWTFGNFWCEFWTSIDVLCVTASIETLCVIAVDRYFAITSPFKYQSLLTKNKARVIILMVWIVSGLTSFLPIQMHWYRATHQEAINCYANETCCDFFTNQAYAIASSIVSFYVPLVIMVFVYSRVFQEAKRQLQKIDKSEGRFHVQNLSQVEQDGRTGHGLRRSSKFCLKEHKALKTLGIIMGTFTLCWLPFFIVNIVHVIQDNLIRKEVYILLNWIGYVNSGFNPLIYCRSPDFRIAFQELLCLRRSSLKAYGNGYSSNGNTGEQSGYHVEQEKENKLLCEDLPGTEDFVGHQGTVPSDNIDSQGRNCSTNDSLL
Chain of Integrin beta-1 (Homo sapiens) + Integrin alpha-4 (Homo sapiens) (P05556 whole entry, looked up): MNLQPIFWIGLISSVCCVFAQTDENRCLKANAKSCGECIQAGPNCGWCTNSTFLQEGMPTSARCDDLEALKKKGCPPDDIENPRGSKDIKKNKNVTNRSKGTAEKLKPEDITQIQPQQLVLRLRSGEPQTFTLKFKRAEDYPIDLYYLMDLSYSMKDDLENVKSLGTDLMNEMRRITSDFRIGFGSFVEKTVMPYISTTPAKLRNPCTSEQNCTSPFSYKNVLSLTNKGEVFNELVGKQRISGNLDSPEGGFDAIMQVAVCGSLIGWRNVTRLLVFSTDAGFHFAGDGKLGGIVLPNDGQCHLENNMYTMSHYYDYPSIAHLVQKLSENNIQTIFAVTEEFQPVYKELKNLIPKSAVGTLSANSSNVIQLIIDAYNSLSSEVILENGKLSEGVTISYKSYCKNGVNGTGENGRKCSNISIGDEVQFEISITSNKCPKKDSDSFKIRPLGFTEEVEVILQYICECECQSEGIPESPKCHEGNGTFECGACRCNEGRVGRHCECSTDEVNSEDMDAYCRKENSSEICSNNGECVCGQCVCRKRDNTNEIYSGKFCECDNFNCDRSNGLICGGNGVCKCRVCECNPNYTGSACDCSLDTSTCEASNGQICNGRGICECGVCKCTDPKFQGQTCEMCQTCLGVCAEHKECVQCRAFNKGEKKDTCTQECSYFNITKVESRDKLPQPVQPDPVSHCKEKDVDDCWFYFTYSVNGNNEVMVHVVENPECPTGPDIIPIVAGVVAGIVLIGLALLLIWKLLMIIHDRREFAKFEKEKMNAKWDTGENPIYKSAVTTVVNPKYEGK
Chain of Integrin beta-1 (Homo sapiens) + Integrin alpha-4 (Homo sapiens) (P13612 whole entry, looked up): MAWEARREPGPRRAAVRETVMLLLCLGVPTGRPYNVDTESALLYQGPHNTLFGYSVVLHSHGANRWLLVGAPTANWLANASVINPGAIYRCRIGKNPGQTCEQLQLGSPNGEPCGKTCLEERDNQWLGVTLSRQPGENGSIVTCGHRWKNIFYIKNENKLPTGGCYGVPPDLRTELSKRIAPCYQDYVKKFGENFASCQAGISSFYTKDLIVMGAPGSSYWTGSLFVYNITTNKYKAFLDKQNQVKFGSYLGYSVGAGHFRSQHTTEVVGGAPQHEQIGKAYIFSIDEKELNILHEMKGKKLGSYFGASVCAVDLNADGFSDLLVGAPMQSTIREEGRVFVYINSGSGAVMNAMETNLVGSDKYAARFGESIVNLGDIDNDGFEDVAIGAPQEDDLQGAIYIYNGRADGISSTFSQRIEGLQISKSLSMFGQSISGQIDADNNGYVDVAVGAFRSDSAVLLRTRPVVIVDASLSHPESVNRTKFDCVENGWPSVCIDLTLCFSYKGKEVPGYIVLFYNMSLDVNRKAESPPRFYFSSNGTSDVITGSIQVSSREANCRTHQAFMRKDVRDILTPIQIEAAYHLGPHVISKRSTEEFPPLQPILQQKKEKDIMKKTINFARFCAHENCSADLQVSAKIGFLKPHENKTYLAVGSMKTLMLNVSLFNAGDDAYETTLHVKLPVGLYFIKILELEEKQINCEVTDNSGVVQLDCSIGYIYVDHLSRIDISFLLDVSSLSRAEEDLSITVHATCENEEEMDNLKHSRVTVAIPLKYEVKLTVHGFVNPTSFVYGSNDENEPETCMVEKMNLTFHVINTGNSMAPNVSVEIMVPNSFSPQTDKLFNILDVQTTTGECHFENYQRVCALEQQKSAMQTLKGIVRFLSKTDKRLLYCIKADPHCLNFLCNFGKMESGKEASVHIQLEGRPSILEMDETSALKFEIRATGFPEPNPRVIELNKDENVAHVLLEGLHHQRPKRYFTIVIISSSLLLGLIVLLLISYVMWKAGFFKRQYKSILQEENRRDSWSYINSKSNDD
Chain of Beta-adrenergic receptor kinase 1 (Homo sapiens) (P25098 whole entry, looked up): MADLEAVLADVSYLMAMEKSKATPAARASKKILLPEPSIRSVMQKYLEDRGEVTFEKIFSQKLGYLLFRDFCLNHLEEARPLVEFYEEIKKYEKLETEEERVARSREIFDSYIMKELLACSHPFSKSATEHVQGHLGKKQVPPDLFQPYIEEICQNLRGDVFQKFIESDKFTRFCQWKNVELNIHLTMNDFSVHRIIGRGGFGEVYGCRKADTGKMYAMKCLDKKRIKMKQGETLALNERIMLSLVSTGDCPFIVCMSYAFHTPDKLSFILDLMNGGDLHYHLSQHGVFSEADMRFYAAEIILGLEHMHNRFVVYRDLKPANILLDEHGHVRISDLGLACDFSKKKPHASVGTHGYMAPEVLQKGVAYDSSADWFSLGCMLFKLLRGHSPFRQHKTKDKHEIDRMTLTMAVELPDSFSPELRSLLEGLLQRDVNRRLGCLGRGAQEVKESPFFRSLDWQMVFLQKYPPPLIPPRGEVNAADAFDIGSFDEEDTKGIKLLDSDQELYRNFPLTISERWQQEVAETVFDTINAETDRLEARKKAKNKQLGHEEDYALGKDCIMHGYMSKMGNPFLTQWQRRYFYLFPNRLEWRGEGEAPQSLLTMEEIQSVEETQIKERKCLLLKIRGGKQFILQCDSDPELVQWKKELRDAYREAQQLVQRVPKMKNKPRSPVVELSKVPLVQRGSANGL
Chain of AP-2 complex subunit beta (Homo sapiens) (P63010 whole entry, looked up, the tested form may be a part, one chain of several): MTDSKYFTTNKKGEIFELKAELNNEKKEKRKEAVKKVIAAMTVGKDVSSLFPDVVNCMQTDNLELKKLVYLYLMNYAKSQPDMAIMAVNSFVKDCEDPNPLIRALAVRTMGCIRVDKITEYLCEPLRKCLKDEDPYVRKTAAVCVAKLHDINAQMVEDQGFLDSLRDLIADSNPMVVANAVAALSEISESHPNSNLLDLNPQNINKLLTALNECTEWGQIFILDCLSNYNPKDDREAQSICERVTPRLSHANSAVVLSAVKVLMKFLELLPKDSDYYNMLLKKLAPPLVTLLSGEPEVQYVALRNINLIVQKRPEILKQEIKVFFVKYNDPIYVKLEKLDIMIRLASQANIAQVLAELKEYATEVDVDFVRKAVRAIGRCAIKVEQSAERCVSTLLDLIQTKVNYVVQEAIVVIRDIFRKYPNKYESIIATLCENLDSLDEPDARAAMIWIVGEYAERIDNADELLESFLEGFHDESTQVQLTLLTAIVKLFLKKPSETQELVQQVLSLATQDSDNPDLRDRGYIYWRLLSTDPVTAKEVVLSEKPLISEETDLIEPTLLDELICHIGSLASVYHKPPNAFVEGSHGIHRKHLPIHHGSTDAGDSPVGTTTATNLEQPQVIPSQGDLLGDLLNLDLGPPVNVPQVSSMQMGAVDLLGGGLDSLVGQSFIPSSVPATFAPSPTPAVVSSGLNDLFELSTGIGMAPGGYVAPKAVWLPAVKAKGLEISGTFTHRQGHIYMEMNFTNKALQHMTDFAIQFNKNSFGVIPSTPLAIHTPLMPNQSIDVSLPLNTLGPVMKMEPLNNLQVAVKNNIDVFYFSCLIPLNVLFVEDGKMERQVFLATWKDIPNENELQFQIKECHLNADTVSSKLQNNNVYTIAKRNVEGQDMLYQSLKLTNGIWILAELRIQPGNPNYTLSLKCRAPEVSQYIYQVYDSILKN
Chain of ATP-binding cassette sub-family B member 6 (Homo sapiens) (Q9NP58 whole entry, looked up): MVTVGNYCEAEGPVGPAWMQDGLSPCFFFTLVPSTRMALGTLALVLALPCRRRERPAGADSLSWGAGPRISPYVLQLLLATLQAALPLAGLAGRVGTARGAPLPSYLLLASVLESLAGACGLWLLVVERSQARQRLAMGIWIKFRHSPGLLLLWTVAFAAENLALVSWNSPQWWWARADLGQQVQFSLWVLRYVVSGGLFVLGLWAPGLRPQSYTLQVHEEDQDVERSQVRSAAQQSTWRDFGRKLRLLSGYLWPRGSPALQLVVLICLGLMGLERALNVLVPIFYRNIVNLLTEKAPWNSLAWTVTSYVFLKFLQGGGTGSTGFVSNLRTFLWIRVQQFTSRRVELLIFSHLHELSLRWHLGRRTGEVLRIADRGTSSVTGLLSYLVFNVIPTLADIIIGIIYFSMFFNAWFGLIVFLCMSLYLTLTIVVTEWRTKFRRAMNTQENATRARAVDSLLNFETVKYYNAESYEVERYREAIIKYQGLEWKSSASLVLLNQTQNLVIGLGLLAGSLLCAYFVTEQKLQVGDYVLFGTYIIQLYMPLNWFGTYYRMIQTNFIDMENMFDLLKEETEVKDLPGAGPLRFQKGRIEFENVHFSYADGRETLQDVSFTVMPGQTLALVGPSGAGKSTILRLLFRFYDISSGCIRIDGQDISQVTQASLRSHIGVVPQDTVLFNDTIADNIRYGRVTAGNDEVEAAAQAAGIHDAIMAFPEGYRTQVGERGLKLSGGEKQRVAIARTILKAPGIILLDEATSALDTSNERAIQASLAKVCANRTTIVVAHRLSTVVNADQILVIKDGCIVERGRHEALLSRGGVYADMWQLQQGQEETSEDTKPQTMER

As to `CCN(CC)CC#CCOC(=O)C(O)(c1ccccc1)C1CCCCC1` (stereo not drawn), in [1], the percent of DMSO control GFP was 91.1% (inactive). The GFP response vs DMSO in assay [2] was 132% (inactive); in [4], 83.1% (inactive). Also, in [3], the percent response of DMSO control was 110% (inactive). Besides, in [5], the GFP response, % of DMSO was 91.2% (inactive). In assay [6], this compound yielded a double positive events of 62.3%. Also, the vesicle binding response in assay [6] is 181% (inactive). Besides, the figures for the inhibition in assay [7], in assay [11] and in [15] were 10.3% (inactive), -2.84% (inactive) and 8% (inactive), respectively. In addition, the superoxide response (% of plate) in assay [8] is 112% (inactive). The aptamer binding inhibition in assay [9] was 4% (inactive). The response is 14.8% (inactive) in assay [10] and -0.18% (inactive) in assay [12]. In assay [13], the binding (% of control) was 104% (inactive). The efflux inhibition (fraction of control) in assay [14] is 0.3 (inactive). In assay [16], the differentiation response is -1.64% (inactive).

Regarding `Cc1ccc(N(CC2=NCCN2)c2cccc(O)c2)cc1`, the percent of DMSO control GFP in [1] is 107% (inactive) and 88.9% (inactive) and 106% (inactive). Besides, the GFP response vs DMSO in assay [2] is 107% (inactive) and 126% (inactive) and 96.9% (inactive); in [4], 105% (inactive) and 80.3% (inactive) and 113% (inactive). Besides, the percent response of DMSO control in [3] is 112% (inactive) and 107% (inactive) and 114% (inactive). Further, in assay [5], the GFP response, % of DMSO is 105% (inactive) and 95.6% (inactive) and 106% (inactive). Further, the double positive events in assay [6] was 48.5% and 66.6% and 52.4%. Besides, in [6], the vesicle binding response was 164% (inactive) and 159% (inactive) and 183% (inactive). In addition, the inhibition is -12.4% (inactive) and 6.46% (inactive) and 1.62% (inactive) in assay [7]; -1.88% (inactive) and 0.96% (inactive) and -11.2% (inactive) in [11]; 9% (inactive) and 4% (inactive) and 7% (inactive) in assay [15]. Besides, in assay [8], the superoxide response (% of plate) was 94.9% (inactive) and 91.2% (inactive) and 102% (inactive). In assay [9], the aptamer binding inhibition is -2% (inactive) and 0% (inactive) and -7% (inactive). Besides, the response in assay [10] was -2.19% (inactive); in assay [12] it was 1.2% (inactive) and -3.77% (inactive) and 0.74% (inactive). Further, in [13], the binding (% of control) was 98.2% (inactive) and 102% (inactive) and 97.7% (inactive). In addition, the efflux inhibition (fraction of control) in assay [14] is -0.05 (inactive) and 0.23 (inactive) and -0.24 (inactive). Moreover, in assay [16], the differentiation response is -34.1% (inactive) and 3.28% (inactive) and -18% (inactive).

Turning to `COc1cc(C2Nc3ccccc3NC3=C2C(=O)CC(c2ccc(OC)c(OC)c2)C3)ccc1O` (stereo not drawn), the percent of DMSO control GFP in assay [1] is 107% (inactive). Also, the GFP response vs DMSO in [2] was 95.2% (inactive); in [4] it was 64.1% (inactive). Also, in [3], the percent response of DMSO control is 117% (inactive). Further, the GFP response, % of DMSO in assay [5] is 92.2% (inactive). The compound also displayed a double positive events in assay [6] of 53.7%. In addition, in assay [6], the vesicle binding response is 104% (inactive). Also, the inhibition was -3.16% (inactive) in assay [7], -8.83% (inactive) in assay [11] and 11% (inactive) in assay [15]. Besides, the superoxide response (% of plate) in [8] is 107% (inactive). Also, the aptamer binding inhibition in [9] is 3% (inactive). For the same compound, the response was 0.79% (inactive) in [10] and 1.04% (inactive) in [12]. Besides, the binding (% of control) in assay [13] was 98.4% (inactive). For the same compound, the efflux inhibition (fraction of control) in assay [14] is -0.35 (inactive). In addition, the differentiation response in assay [16] is -18.4% (inactive).

With `CC(C)CN1CCN(Cc2cccn2-c2ccccn2)CC1CCO` (stereo not drawn), the percent of DMSO control GFP in [1] was 90.9% (inactive). In addition, the GFP response vs DMSO in assay [2] is 113% (inactive); in assay [4], 80.3% (inactive). In addition, in assay [3], the percent response of DMSO control was 103% (inactive). In addition, in [5], the GFP response, % of DMSO was 95.9% (inactive). Also, the double positive events in assay [6] came out at 64.2%. Also, the vesicle binding response in assay [6] is 241% (inactive). In addition, the results for the inhibition in [7], in assay [11] and in assay [15] were 22.9% (inactive), -9.17% (inactive) and 16% (inactive), respectively. The superoxide response (% of plate) in assay [8] is 114% (inactive). Further, the aptamer binding inhibition in assay [9] was -2% (inactive). The response in assay [10] is -7.51% (inactive); in assay [12], 74.8% (active). The binding (% of control) in assay [13] is 102% (inactive). Also, the efflux inhibition (fraction of control) in [14] was 0.48 (active). Besides, in assay [16], the differentiation response is 1.64% (inactive).
